Each sequence was assayed against AHCY (assay: pooled miR-30 sensor sort-seq; sequence = guide strand). Conditions: shRNA.

Sequence | sensor-assay potency score (higher = more potent)
TTGCTTCTCAGTTAGCTTGGTC | -0.044
TCTTTTAACATTATAGGCCAAA | -1.21
ACACACAATGGCATCATCCTTC | -0.521
TTGATGGGGTCAATCTCGGTGA | -1.04
TTGATGTTCACCTTCTCCACGG | 0.235
TCATCTTGTAGAGGTTGTGGAC | -0.726
TTGTAGAGGTTGTGGACCCCAG | -0.72
TTACTCATCACGAAGCTGGGGT | 0.777
TTAACAGTCTATTCTAACCCCT | -0.371
TAGAGGTTGTCAAACTTGCTCT | -0.554
TCGGCCAGCAGGATGATGCGGC | -0.886
AAACTTGCTCTTGGTGACGGAG | -1.03
TAACAGTCTATTCTAACCCCTG | -0.522
TATAAGTCCACAGACCAGGTGA | 0.25
TAGCTTGGTCAACTTCACATTC | -1.21
TTGGTGTGGATGAGGTTGGTGA | -1.01
TCGATCTGCGCCATCACCTGGT | -0.451
TTCATCTGCTCAAAGTGCCGGC | -0.375
TTAGCTTGGTCAACTTCACATT | -0.84
ATGATGTCAATACAGCCTGTGG | -1.59
ATCTCGGTGATGATGACGCGGG | -1.23

What follows are sequences tested against AHDC1 in the same assay as above. Conditions: shRNA.

Sequence | sensor-assay potency score (higher = more potent)
TTGCTGTTAGCGCAGTCCTGGC | -1.57
TCTGGTTCCAGTTGTAGCCGGG | 0.572
TTGTATGTGGTCTTGTTCCGCC | -0.176
TAGCTTGCTGCTCGTCCTGGTG | -0.838
TTCTTCATCTTCAGCAGCGGGG | -0.945
TTGCGGGTAGAGACCACTGGGG | -0.627
TTTGTATGTGGTCTTGTTCCGC | 0.223
TTGAACTGGGTGCTGTCGGAGG | -0.689
TTTGCGGGTAGAGACCACTGGG | -0.394
TTGGGTACCATGTAGCCACCGG | -0.207
ATGCTTGCCATCAAGCTCGGGA | -0.78
AACTCTGGGACTGAGACCGGGC | -0.558

Each sequence was assayed against AIG1 in the same assay as above. Conditions: shRNA.

Sequence | sensor-assay potency score (higher = more potent)
TTTGGAAACAACTGTATTCTAT | -0.0597
TTAAGATGGTTGTAGACCCAAA | -0.997
TAGAGCAGTAAGACAGCAGGAT | 0.285
TTCGGGTATATCATCTCTCTGT | -0.249
TTCTTTAACACACAGTGAGGGT | -0.962
AATTCTTTAACACACAGTGAGG | -1.45
TAAATGATCCAGAACACTGCTA | 0.31

Reference: the OligoGym collection
